Test results as given in PubChem BioAssay (NCI).
Several values for one entry are separate records, joined by “and”; a condition that tells them apart may be missing. Identical values can stand only once. This is part of a sample that, as a whole, favours compounds with a hit. Of some 83,000 tested, about 20% had one in any assay.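 For each line, cells grew in 96-well plates with the test compound present at a single concentration for 48 hours.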 Activity calls are given as the source filed them. Rule for the calls: active = growth percent below 10; inactive = the rest.

How the values were obtained:
Test in all cases: NCI-60 one-dose screen, 48 h (100 = growth as untreated, 0 = no growth, -100 = all killed)
Settings in all cases: 10 µM unless noted
DU-145 prostate = system: DU-145 prostate
K-562 leukemia = system: K-562 leukemia
MALME-3M melanoma = system: MALME-3M melanoma
MDA-MB-231 breast = system: MDA-MB-231 breast
RXF 393 renal = system: RXF 393 renal
SF-268 CNS = system: SF-268 CNS
SF-295 CNS = system: SF-295 CNS
SF-539 CNS = system: SF-539 CNS
UACC-257 melanoma = system: UACC-257 melanoma
M14 melanoma = system: M14 melanoma

Measured: growth

NC(=O)/C=C/C(=O)c1c(Cl)cccc1Cl
inactive: SF-295 CNS 81.9%
active: DU-145 prostate -75.9% | K-562 leukemia -19.2% | MALME-3M melanoma -68.4% | MDA-MB-231 breast -79.1% | RXF 393 renal -41.6% | SF-268 CNS -57.3% | SF-539 CNS -95.4% | UACC-257 melanoma -81.7% | M14 melanoma -96.5%

CCCCCCCCCCCCCCCC[N+](C)(CCO)Cc1cnc[nH]1 (centres undefined)
active: DU-145 prostate -32% | K-562 leukemia -61.6% | MALME-3M melanoma -3.54% | MDA-MB-231 breast -54.9% | RXF 393 renal -44.7% | SF-268 CNS -66.1% | SF-295 CNS -31.7% | SF-539 CNS -54.3% | UACC-257 melanoma -34.5% | M14 melanoma -41.9%

CCCCCCC(C)c1ccccc1O (centres undefined) (tested in a mixture with another compound)
inactive: DU-145 prostate 116% | K-562 leukemia 106% | MALME-3M melanoma 106% | MDA-MB-231 breast 104% | RXF 393 renal 113% | SF-268 CNS 112% | SF-295 CNS 116% | SF-539 CNS 99.3% | UACC-257 melanoma 117% | M14 melanoma 111%

CCCCCCCCCCCCCCCCOP(=O)([O-])OCC[N+](C)(C)C
inactive: DU-145 prostate 82.2% | K-562 leukemia 64.6% | MALME-3M melanoma 74.1% | MDA-MB-231 breast 36.8% | SF-268 CNS 32.5% | SF-295 CNS 28% | SF-539 CNS 55.9% | UACC-257 melanoma 76.7%
active: RXF 393 renal -32.1% | M14 melanoma -10.6%

COc1ccc(N=N/N=c2\sc3cc(OC)ccc3n2C)cc1
inactive: DU-145 prostate 91.8% | K-562 leukemia 80.8% | MALME-3M melanoma 109% | MDA-MB-231 breast 90.5% | RXF 393 renal 105% | SF-268 CNS 97.6% | SF-295 CNS 83.3% | SF-539 CNS 99.4% | UACC-257 melanoma 80% | M14 melanoma 110%

Nc1ccc(SSc2ccc(N)cc2)cc1
inactive: DU-145 prostate 111% | MALME-3M melanoma 104% | MDA-MB-231 breast 82.4% | RXF 393 renal 108% | SF-268 CNS 106% | SF-295 CNS 82.6% | SF-539 CNS 106% | UACC-257 melanoma 86.1% | M14 melanoma 97.7%

O[C@H]1[C@H]2c3cc4c(cc3CN3CCC(=C[C@@H]1O)[C@H]23)OCO4
active: DU-145 prostate 9.62%
inactive: K-562 leukemia 21.4% | MALME-3M melanoma 41.9% | MDA-MB-231 breast 39.6% | RXF 393 renal 19% | SF-268 CNS 24.4% | SF-295 CNS 34% | SF-539 CNS 14% | UACC-257 melanoma 45.7% | M14 melanoma 15.9%

CC1SC(=S)N(c2ccc(Cl)cc2)C1=O (centres undefined)
inactive: DU-145 prostate 104% and 96.3% | K-562 leukemia 84.1% and 78.8% | MALME-3M melanoma 104% and 108% | MDA-MB-231 breast 99.6% and 86.4% | RXF 393 renal 116% | SF-268 CNS 109% and 84.1% | SF-295 CNS 96% and 98.8% | SF-539 CNS 98.5% and 70.7% | UACC-257 melanoma 97.9% | M14 melanoma 111% and 105%

O=C(O)C1C2CC3C(OC(=O)C31)C2Br (centres undefined)
inactive: DU-145 prostate 122% and 107% | K-562 leukemia 113% and 110% | MALME-3M melanoma 101% and 93.5% | MDA-MB-231 breast 103% and 115% | RXF 393 renal 98.2% and 93.5% | SF-268 CNS 109% and 106% | SF-295 CNS 96.9% and 101% | SF-539 CNS 99.5% | UACC-257 melanoma 82.7% and 95% | M14 melanoma 96.7% and 98.3%
